# Assay outcomes from PubChem.
# Hits are enriched below; roughly 2.7% of the tested compounds scored in any of these assays.
# BRCA1 expr up: qHTS Assay to Identify Small Molecule Activators of BRCA1 Expression; MCF7-BRCA1-FFLuc reporter, luminescence, 48 h; response scale: scaled: vehicle 0%, 10 µM genistein 100%; Potency, µM (titrated, usually from 46.1 µM), for the others: at the highest dose activation, usual class: activators; actives 1.1% (n = 380,000); AID 624202, 2012; note: nearly all actives have a fitted effect of over 80% in size
#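 Quantitative HTS in MCF7 cells stably reporting BRCA1 expression via firefly luciferase. Compound treatment lasts 48 h at 37 °C in phenol-red free MEM. Activation is expressed relative to genistein at 10 microM and DMSO.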
# a7 integrin act: qHTS for Activators of Integrin-Mediated Alleviation for Muscular Dystrophy; AID 624291, 2012; actives 0.064% (n = 350,000); alpha7betagal myoblasts, beta-gal FDG fluorescence, 48 h; Potency, µM (titrated, usually from 38.3 µM), for inactives: at the highest dose activation, hits mostly activators;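 note: 100% = response of the positive control SU9516; nearly all actives have a fitted effect of over 60% in size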
#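 alpha7betagal+/- myoblasts (passage 13, 250/well) treated 48 h at 37C with compounds at 1:260 dilution of DMSO stock. Lysed, then beta-galactosidase activity read as FDG fluorescence (ex 480/em 540) after 30 min, with pre-read for autofluorescence.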
# GLP1R ag: qHTS of GLP-1 Receptor Agonists; AID 624172, 2012; HEK293 GLP-1R CRE-luciferase, luminescence, 4-6 h; cells express a hypersensitive GLP-1R form; actives 0.007% (n = 380,000); Potency, µM (doses to about 45.6 µM), inactives show at the top dose activation, actives largely listed as activators; note: % of control where 0% means no effect
# Target sequence (P43220 whole entry, looked up): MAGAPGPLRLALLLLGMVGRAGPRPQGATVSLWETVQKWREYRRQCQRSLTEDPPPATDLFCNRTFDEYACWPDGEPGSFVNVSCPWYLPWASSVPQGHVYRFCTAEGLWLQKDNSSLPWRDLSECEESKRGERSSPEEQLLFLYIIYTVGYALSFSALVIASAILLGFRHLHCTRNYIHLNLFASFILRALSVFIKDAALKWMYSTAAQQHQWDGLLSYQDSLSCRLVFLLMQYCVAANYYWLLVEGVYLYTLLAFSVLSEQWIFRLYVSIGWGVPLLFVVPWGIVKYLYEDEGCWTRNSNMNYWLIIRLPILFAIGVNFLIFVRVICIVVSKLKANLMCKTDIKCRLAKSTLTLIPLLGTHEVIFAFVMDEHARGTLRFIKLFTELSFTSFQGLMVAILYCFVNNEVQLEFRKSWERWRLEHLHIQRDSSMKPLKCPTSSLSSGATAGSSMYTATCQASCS
# HEK293 tox: qHTS of GLP-1 Receptor Inverse Agonists: Cytotox Screen | HEK293 cAMP-luciferase reporter cells, luminescence, 24 h | Potency, µM (doses to about 38.3 µM), for the others: top-dose activity change, negative = inhibition, most hits filed as inhibitors | actives 0.13% (n = 410,000);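 note: loss of luciferase light is scored as toxicity; % is set by controls: 0 for no effect and ±100 for the full control effect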
#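 Quantitative HTS format, 1536 wells, 200 cells/uL seeded. Compounds: 23 nL, 24 h, 37 °C. Detection: luciferase reagent, luminescence at 12 min RT; decreased signal taken as cytotoxic.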
# GLP-1R inv ag: qHTS of GLP-1 Receptor Inverse Agonists (Inhibition Mode); Glucagon-like peptide 1 receptor (Homo sapiens), P43220; HEK293 GLP-1R CRE-luciferase, luminescence, 24 h; GLP-1R form is constitutively active; Potency, µM (series often up to 38.3 µM), inactives show top-dose activity change, negative = inhibition, usual class: inhibitors; actives 1.6% (n = 410,000); AID 624417, 2012; note: % is set by controls: 0 for no effect and ±100 for the full control effect; nearly all actives have a fitted effect of over 55% in size
#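 Assay principle: reduced luminescence from a cAMP-responsive reporter in HEK293 cells co-expressing a constitutively active GLP-1R. Conditions: 24 hr compound incubation, 37 deg C, 5% CO2.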
# Starred values were filed as active, the others as inactive; ? = inconclusive; / = no result given. Calls come from the whole dose curve; as a rule, active = well fitted curve in the direction sought with a large enough effect; inconclusive = small, poorly fitted or top-dose-only effect, or another doubt; inactive = no such curve, though single readings can be large; an effect the other way counts as inactive or inconclusive. Potency is the fitted concentration of half-maximal effect.
SMILES,BRCA1 expr up,a7 integrin act,GLP1R ag,HEK293 tox,GLP-1R inv ag
Nc1c2c(nc3sc4c(c13)CCCC4)CCCCC2,?,-27%,7%,5%,-15%
COC(=O)C1=C(c2ccc(F)cc2OCc2ccccc2)C[C@@H]2CC[C@H]1N2C(=O)NCc1ccccc1C(F)(F)F,-33%,-11%,7%,-18%,13µM*
Nc1c2c(nc3sc4c(c13)CCCC4)CCCC2,4.5µM*,6%,17%,?,?
CCc1cccc2sc(N3CCN(C(=O)c4ccc([N+](=O)[O-])o4)CC3)nc12,-82%,-14%,10%,?,?
CN1CCC2(CC1)c1ccccc1-c1ccccc12,16%,-48%,-4%,?,11µM*
O=c1c2ccccc2[nH]c(=S)n1-c1ccc2c(c1)OCCO2,10µM*,-17%,-7%,-4%,7%
COc1ccc(/C=C/C2=CCN(C)CC2)cc1,?,13%,4%,1%,?
CC(C)c1cc(C(=O)OCC(=O)NC(=O)NCc2ccco2)c(O)c(C(C)C)c1,-86%,?,5%,?,3.5µM*
O=C(Oc1ccc(Cl)c2ccccc12)N1CCCCC1,?,-6%,9%,-10%,?
CNCC[C@H](Oc1cccc2ccccc12)c1cccs1,-67%,/,-1%,-13%,11µM*
Cn1cc(/C=N/NC(N)=S)c2ccccc21,4%,-6%,12%,?,?
CC(C)(C)c1ccc(-n2nc(C#N)c(Cl)cc2=O)cc1,-101%,-64%,-4%,?,?
CC(C)CC(N)c1csc(NC(=O)C(c2ccccc2)c2ccccc2)n1 (centres undefined),-69%,/,-23%,?,?
O=C(COc1ccc(Cl)cc1)N(c1ccc(Cl)cc1)C1CN2CCC1CC2 (centres undefined),-75%,-36%,3%,?,8.9µM*
COc1cc([C@@H]2c3cc4c(cc3C[C@H]3COC(=O)[C@@H]32)OCO4)cc(OC)c1O,-51%,/,/,/,/
Cc1ccc(-n2sc3ccccc3c2=O)cc1,-12%,-7%,-3%,10µM*,?
CN(C)CCC1(C2=CCCC2)CC/C(=C/c2ccc(Cl)cc2)C1=O (centres undefined),-90%,-57%,-8%,?,?
Cn1cc(/C=N/n2cnc3scc(-c4ccccc4)c3c2=O)c2ccccc21,-91%,-20%,-8%,?,5µM*
CCN(CC)CCN(C(=O)CCS(=O)(=O)c1ccccc1)c1nc2c(C)cc(C)cc2s1,-56%,-30%,-4%,?,?
O=C(Nc1ccc(Cl)c(C(F)(F)F)c1)NC1CC2CCCC(C1)N2Cc1ccccc1 (centres undefined),-81%,-66%,-6%,?,2.5µM*
CN(C(=O)Oc1ccc(C(=O)c2ccc(Cl)cc2)cc1)c1ccccc1,-18%,-27%,1%,-4%,10µM*
CCOC(=O)c1c(-c2ccc(OC)cc2)oc2ccc(OC(=O)N(C)C)cc12,-59%,-19%,6%,-8%,5.6µM*
CCOc1cc(CNCCO)cc(Br)c1OCc1ccc(Cl)cc1,-89%,-60%,-5%,?,?
N#C/C(=C\c1cccc(NC(=O)c2ccccc2Cl)c1)C(=O)NCCc1ccccc1,-29%,26%,-5%,?,?
Cc1ccc(NC(=S)NCc2ccc3c(c2)OCO3)cc1,38%,-9%,20%,?,?
SMILES,BRCA1 expr up,a7 integrin act,GLP1R ag,HEK293 tox,GLP-1R inv ag
COc1cc2c(cc1OC)CN(c1ccc([N+](=O)[O-])c(C(F)(F)F)c1)CC2,-58%,-33%,-7%,10µM*,7.9µM*
COC(=O)c1cn(Cc2ccc(F)cc2)c2ccccc12,-14%,-33%,16%,2%,11µM*
CC(C)CCC(=O)OC1CCC2C3CCC4=CC(=O)CC[C@]4(C)C3CC[C@]12C (some centres undefined),/,/,-4%,/,/
CC1CCN(C(=O)N2c3ccccc3Sc3ccccc32)CC1,-63%,8%,15%,-9%,2µM*
COc1ccc(-c2sc3cc(OC)c(OC)cc3c2-c2ccc(O)cc2)cc1,-22%,0%,0%,?,?
CC(C)(C)NC(=O)N1c2ccccc2Sc2ccccc21,-7%,7%,15%,-15%,?
O=C(CN1CCN(C(=O)CNC(=O)c2ccc(-c3ccccc3)cc2)CC1)Nc1ccccc1Cl,-47%,-50%,-1%,-29%,10µM*
CCCc1nc2ccccc2c(=O)n1-c1ccc(O)cc1,0%,?,26%,0%,?
O=C(Oc1ccc2ccccc2c1Cl)N1CCCC1,4.5µM*,20%,0%,29%,?
COc1ccc(NS(=O)(=O)c2ccc3c(c2)CCCN3C(=O)C2CCC2)cc1OC,/,/,/,-2%,?
